hgDAF12 agonist – hgDAF-12 agonism, primary luciferase screen | HEK293 GAL4-hgDAF12 UAS-luciferase reporter, agonist luminescence; normalized to butyrate control | activation, % at 6.8 µM | hit rate 1.8% among 370,000 | AID 687014;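 active = activation above a cutoff set at the mean of all screened compounds plus 3 SD, cut at about 10% in these data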;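 note: 0% = DMSO wells and 100% = sodium butyrate wells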
ssDAF12 agonist – activators of S. stercoralis DAF-12 nuclear receptor; HEK293 ssDAF-12/GRIP1 lit1-tk-luc reporter, luminescence; % of 3 µM dafachronic acid response; activation, % at 6.8 µM; hit rate 1% among 370,000; AID 652126;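 active = activation above the mean over all tested compounds plus 3 SD, cut at about 0.9% in these data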;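 note: 0% = DMSO-only wells and 100% = 3 µM delta7-dafachronic acid wells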
hcDAF-12 act – H. contortus DAF-12 activation, primary screen. HEK293 hcDAF-12 lit1-tk-luc reporter, luminescence; 0% DMSO, 100% Δ7-dafachronic acid. activation, % at 6.8 µM. hit rate 1.4% among 370,000. AID 652067;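 active = activation above the mean of all tested compounds plus 3 SD, cut at about 5.5% in these data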;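 note: 100% = response to 3 µM Δ7-dafachronic acid high control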
GAA850 FXN act – activators of GAA850 frataxin (FXN) promoter. HEK293 lucGAA850 FXN promoter luciferase reporter, 24 h; percent of 10 µM SAHA response. activation, % at 6 µM. hit rate 0.56% among 360,000. AID 540364;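 active = activation above the average of all compounds screened plus 3 SD, cutoff fixed separately per campaign, cut at about 7.5% in these data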;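 note: 0% = DMSO wells and 100% = 10 µM SAHA wells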
DAX1 inh-1 – blocks DAX1 repression of SF-1 activated StAR promoter | HEK293T StAR-luciferase reporter, SF-1/DAX-1 repression relief | inhibition, % at 6.8 µM | hit rate 1.1% among 370,000;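 active = inhibition above the mean over all tested compounds plus 3 SD, cut at about 3.6% in these data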;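 note: 0% = DAX-1 cells with DMSO and 100% = cells lacking DAX-1 with DMSO; higher inhibition means more luminescence from relief of DAX-1 repression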
DAX1 inh-2 – inhibits human nuclear receptor DAX1 | P51843 | HEK293 Gal4-DAX1 luciferase reporter, luminescence | inhibition, % at 6.75 µM | hit rate 0.99% among 340,000;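 active = inhibition above the mean over all tested compounds plus 3 SD, cut at about 4.2% in these data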;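 note: 0% = DAX1-transfected cells with DMSO and 100% = empty-vector control cells with DMSO; inhibition shows as a rise in luminescence from relieved DAX1 repression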
Target sequence (P51843 207-470 limits assumed): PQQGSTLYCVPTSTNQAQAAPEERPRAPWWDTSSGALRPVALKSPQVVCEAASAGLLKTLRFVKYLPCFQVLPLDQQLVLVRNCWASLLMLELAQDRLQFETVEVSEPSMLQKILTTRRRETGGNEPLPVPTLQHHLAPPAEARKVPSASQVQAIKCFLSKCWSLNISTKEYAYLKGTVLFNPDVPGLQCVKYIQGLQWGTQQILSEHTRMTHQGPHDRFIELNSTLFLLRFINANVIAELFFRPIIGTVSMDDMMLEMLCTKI
GAA30 counter – activates GAA30 frataxin promoter, counter-screen for GAA850 activators; HEK293 lucGAA30 FXN promoter luciferase, 24 h; DMSO = 0%, 5 µM ipriflavone = 100%; AID 588350; activation, % at 6 µM; shares compounds with GAA850 FXN act; hit rate 66% among 1,900;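 active = mean activation above the mean of solvent-only control wells plus 3 SD, cut at about 22% in these data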;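 note: counterscreen of GAA850 promoter hits where activity marks nonselective or luminescence artifacts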
FXN GAA850 conf – GAA850 FXN promoter activation confirmation | shares compounds with GAA850 FXN act | HEK293 lucGAA850 FXN promoter luciferase reporter, 24 h; 100% = activation by SAHA | activation, % at 6 µM | hit rate 86% among 1,900;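 active = mean activation above a set limit taken from the primary screen, cut at about 8% in these data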;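 note: 0% = DMSO wells and 100% = 10 µM SAHA wells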
The depositor's hits bear a star; . = no result given. Only some compounds are listed: those with a hit (about 4.5% of all), similar ones and a draw of the others.

SMILES	hgDAF12 agonist	ssDAF12 agonist	hcDAF-12 act	GAA850 FXN act	DAX1 inh-1	DAX1 inh-2	GAA30 counter	FXN GAA850 conf
CC(C)c1ccc(NC(=O)NN2CCOCC2)cc1	13*	1.5*	3	8.0*	4.3*	5.0*	85*	33*
OC(c1ccccc1)(c1ccccc1)C1CCN(CCCOc2ccc(OC(F)(F)F)cc2)CC1	2	-1	2	.	0	.	.	.
CCOc1ccccc1C(=O)N/N=C/c1c[nH]c2ccccc12	4	0	3	8.2*	-1	0	27*	8.9*
CCOC(=O)Cn1cc(CN2CCS(=O)(=O)N(Cc3ccccc3)C(C(=O)OC)C2)nn1 (stereo unspecified)	0	1	1	.	-1	.	.	.
O=C(Nc1sc2c(c1C(=O)NCc1ccco1)CCCC2)c1ccc2c(c1)OCO2	4	-2	1	10*	1	1	69*	31*
CCOC(=O)CNC(=O)C(Cc1ccc2c(c1)OCO2)NC(C)=O (stereo unspecified)	1	0	-3	.	0	.	.	.
O=C(NNC(=O)C12CC3CC(CC(C3)C1)C2)c1ccccn1	-5	-2	-2	10*	-2	-2	-130	-37
Clc1ccc(-c2nnc(SCc3cccc4ccccc34)n2Cc2ccco2)cc1	2	-2	-2	.	-2	.	.	.
O=C(Nc1ccc(F)cc1)OCc1cn(Cc2ccccc2Cl)nn1	-1	0	-1	.	0	.	.	.
COc1cccc(C(=O)NN2C(=S)N(c3ccccc3)C(=O)C2CC(N)=O)c1 (stereo unspecified)	7	0	2	7.8*	1	4	107*	29*
O=C(NCCc1ccc(O)c(O)c1)C1COc2ccccc2O1 (stereo unspecified)	-2	-1	1	8.8*	0	0	22	18*
C[C@H]1c2cccc(O)c2C(O)=C2C(=O)[C@]3(O)C(O)=C(C(N)=O)C(=O)[C@@H](N(C)C)C3[C@@H](O)C21 (stereo partly specified)	2	-1	-2	16*	-2	0	18	5
C[C@H]1C2CC(OC(=O)Nc3ccc(F)cc3)C(C2)[C@H]2CCCCN21 (stereo partly specified)	-3	0	-1	.	-1	.	.	.
O=C1Nc2ccc(Br)cc2/C1=C/C(=O)c1ccccc1	-1	0	1	11*	-2	-1	-8	17*
CC(=O)Nc1ccc(-c2csc(Nc3cc(C)ccn3)n2)cc1	2	-3	-4	2	-3	-1	.	.
COC(=O)[C@H]1C[C@@]2(N3CCCCC3)c3ccccc3N(S(=O)(=O)c3ccccc3)[C@H]2N1	1	-2	1	.	0	.	.	.
Cc1ccc(C)c(NC(=S)c2ccccn2)c1	8	0	2	13*	0	0	78*	28*
Cc1ccccc1CCN(C(=O)c1csnn1)C(C(=O)NC1CCCC1)c1ccncc1 (stereo unspecified)	3	-1	0	14*	0	-1	19	7
COc1ccc(C2N(c3ccc(Cl)cc3)C(=O)C3CCCN32)cc1 (stereo unspecified)	3	0	0	13*	1	-1	-5	3
C=CCn1c(SCc2ccccc2)nc2scc(-c3ccc(C)o3)c2c1=O	-1	0	0	1	2	-1	.	.
Cc1ccc(-n2c(SCC(=O)Nc3ccccc3-c3ccccc3)nnc2-c2ccccc2)cc1	0	-1	-3	.	-2	.	.	.
Cc1ccc2nc(N/N=C/c3ccco3)cc(C)c2c1	11*	-1	3	8.2*	2	1	104*	44*
Cc1ccc(Nc2nc(N)c([N+](=O)[O-])c(NCc3ccco3)n2)cc1C	9	-1	0	7.8*	1	0	92*	44*
CC1CC(C)(C)Nc2ccc(N=O)cc21 (stereo unspecified)	-8	-2	-3	13*	-3	-4	58*	67*
CN(C)c1ccc(C=C2SC(=S)NC2=O)cc1	3	0	2	2	1	1	.	.
CCOC(=O)CSc1nc(N)c(C#N)c(-c2ccc(OCC)cc2)c1C#N	0	-2	-2	13*	-1	-1	12	9.1*
